PubChem BioAssay (NCI)
About 83,000 compounds went through this panel and 20% of them were active in at least one assay; those are over-represented in the sample as a whole.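 Step 1: grow cells in 96-well plates. Step 2: add test compound at a single concentration. Step 3: incubate 48 h. Step 4: record percent growth.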 A number with no mark means an inactive call. The source made the active and inactive calls. Rule for the calls: active = growth percent below 10; inactive = the rest.

What follows are molecules tested on NCI-H522 lung (assay: NCI-60 one-dose screen, 48 h (100 = growth as untreated, 0 = no growth, -100 = all killed)). Conditions: 10 µM unless noted.

| Compound | growth |
| --- | --- |
| CCCCCc1ccc(S(=O)(=O)Nc2cc(-c3csc(NC(=O)CN4CCN(CCO)CC4)n3)ccc2OC)cc1 | 45.7% |
| N/C(=N\C(N)=N\c1nc2ccccc2s1)c1ccc(C(F)(F)F)cc1 | 88.1% |
| CCn1c(SCC(=O)Nc2cccc(C(=O)/C=C/c3ccc(Br)cc3)c2)nc2ccccc2c1=O | 84% |
| O=S(=O)(NCCCNc1nccc(-c2[nH]c(-c3ccccc3)nc2-c2ccc(Cl)c(O)c2)n1)c1ccc(Br)cc1 | 26.6% |
| CS(=O)(=O)Nc1cc(-c2ccc3ncc(C#N)c(N[C@H](CO)c4ccccc4)c3c2)cnc1Cl | 25.7% |
| Cn1ccnc1C(=O)/C=C/c1ccc(CNC(=O)c2ccc(Cl)cc2)cc1 | 7.07% (active) |
| O=C(Cn1cc(-c2ccccc2)nn1)Nc1nc(-c2ccc(Cl)cc2)cs1 | 88.2% |
| Nc1cc(F)ccc1NC(=O)c1ccc(NC(=O)C/C=C/c2cccnc2)cc1 | 15.2% |
| CCOC(=O)C1=NNC(c2ccc(Cl)cc2)C1C(=O)N1C(=S)NC(=O)C1CC(C)C (stereo not drawn) | 88.4% |
| COc1ccc(S(=O)(=O)NCCCNc2nccc(-c3[nH]c(-c4ccccc4)nc3-c3ccc(Cl)c(O)c3)n2)cc1 | 69.1% |
| N=c1c2cc(-c3ccccc3)oc2ncn1/N=C/c1ccc(Br)cc1 | 91.8% |
| CS(=O)(=O)Nc1cc(-c2ccc3ncc(C#N)c(Nc4cccc(Cl)c4F)c3c2)cnc1Cl | 1.54% (active) |
| C=CCn1c(SCC(=O)Nc2ccc(C(=O)/C=C/c3ccc(Cl)cc3)cc2)nnc1-c1c[nH]c2ccccc12 | 73.4% |
